The panel holds about 79,000 compounds, 15% with a hit somewhere; the sample as a whole holds those more often. The source made the active and inactive calls. Cut-off read from the data, not from the text of the source: active = growth inhibition above about 70%; inactive = the rest.

The assay can be described thus: NCI Yeast Anticancer Drug Screen. Data for the mlh1 rad18 strain (AID 175). The settings on record: S. cerevisiae mlh1 rad18 strain growth inhibition; at 50.0 µM; active compounds read high. How it is done: Growth inhibition of yeast strains with defined genetic alterations is measured as a screen for potential anti-cancer activity. Selected strains with alterations in DNA damage repair or cell cycle control were exposed to compounds and growth inhibition was measured relative to vehicle treated controls. The strain used in this assay is mlh1 rad18
As to `CC1(C)Nc2cccc3c(N=Nc4ccc(N=Nc5ccccc5)c5ccccc45)ccc(c23)N1`, the growth inhibition is -74.6% (inactive). Next, `Cc1ccc(CCCC(=O)O)c(C)c1`: 45.6% (inactive). `COc1ccc(/C(C#N)=C2C=C/C(=N/O)c3ccccc3\2)cc1`: the growth inhibition is 19.9% (inactive). To `O=S(=O)(O)c1cc(O)c2c(N=Cc3ccccc3O)c(S(=O)(=O)O)ccc2c1` belongs 8.3% (inactive); to `O=C1Cc2cc(O)ccc2O1`, -8.75% (inactive); to `CC(=O)OC(OC(C)=O)C1CCCO1` (stereo not given), 1.1% (inactive).

`CCOc1ccc2[nH]c(=S)sc2c1`: the growth inhibition is 21.4% (inactive). Next, `N#CCCN(CCCN1CCOCC1)CN1C(=O)c2ccccc2C1=O`: 19.4% (inactive); `CC(=O)NC(N)=S`: -7% (inactive).

With `c1csc(-c2cc(-c3cc(-c4cccs4)[nH]n3)n[nH]2)c1`, the growth inhibition was 2.6% (inactive).

For `OC(c1ccccn1)C(O)c1ccccn1` (stereo not given), the growth inhibition was 3.2% (inactive). `O=C(Cc1nc2ccc([N+](=O)[O-])cc2nc1CC(=O)c1ccccc1)c1ccccc1`: the growth inhibition is -1.1% (inactive). For `COc1ncnc2c1cnn2C`, the growth inhibition is 2.9% (inactive). For `COC(=O)c1cccnc1`, the growth inhibition was -1.2% (inactive).

As for `CCOC(=O)C(=O)C=P(c1ccccc1)(c1ccccc1)c1ccccc1`, the growth inhibition is -24.2% (inactive). On to `COc1cccc(COC(=O)Nc2ccccc2)c1OC`, for which the growth inhibition is 0.65% (inactive). As for `Nc1ccccc1C(=O)Nc1ccc(Cl)cc1Cl`, the growth inhibition is 2.35% (inactive). `CCCC(=O)Nc1ccc2c(c1)CN1C(=O)c3ccccc3C1=N2`: the growth inhibition was -7.15% (inactive). In the case of `NCCCN`, the growth inhibition was 6.55% (inactive).

On to `COCCCNC(=O)c1nnn2c1nc(N)c1cc(Cl)ccc12`, for which the growth inhibition is 10.6% (inactive).

As to `OC1CCCc2ccccc21` (stereo not given), the growth inhibition was 20.2% (inactive). To `COc1ccc(OC)c(/C=C2\CCc3ccccc3C2=O)c1` belongs -23.6% (inactive); to `O=c1[nH]c(O)c(/C=C2/C=Nc3ccccc32)[nH]1`, 0.6% (inactive); to `OC1OC(COC(c2ccccc2)(c2ccccc2)c2ccccc2)C(O)C(O)C1O` (stereo not given), -17% (inactive). With `N/N=C(/Cc1ccccc1)NNC(N)=S`, the growth inhibition is -0.45% (inactive). Consider `O=S(=O)(O)c1ccc(Cl)c(Cl)c1`, for which the growth inhibition is -2.25% (inactive).

For `CCOC(=O)c1[nH]c(C)c(C(C)=O)c1C`, the growth inhibition is -8.15% (inactive). On to `CCN1C(=O)/C(=C/C=C/N(C)c2ccccc2)SC1=S`, for which the growth inhibition is 7.85% (inactive).

For the compound `Cc1ccc(N)cc1[N+](=O)[O-]`, the growth inhibition is 15.8% (inactive). To `N#CSc1cc(S(N)(=O)=O)ccc1N` belongs 32% (inactive); to `CC(C)=CC(=O)OC(=O)C=C(C)C`, -8.65% (inactive); to `CC(=O)OCC1OC(OC2=C(CC=C(C)C)C(=O)c3ccccc3C2=O)C(OC(C)=O)C(OC(C)=O)C1OC(C)=O` (stereo not given), -6.6% (inactive). With `C/C(O)=C(\C=N\C(N)=S)C(=O)Nc1ccccc1`, the growth inhibition was 3.7% (inactive). To `OCCN1CCOCC1` belongs 27.2% (inactive); to `FC(F)(F)c1ccc2c(c1)N(CCCN1CCN(C3CC3)CC1)c1ccccc1S2`, 99.5% (active). Next, `CC(=O)N(C)c1ccc([N+](=O)[O-])cc1`: 1.3% (inactive); `O=[N+]([O-])c1ccc(-c2noc(-c3cccs3)n2)cc1`: -11.8% (inactive). `N#CCc1ccc([N+](=O)[O-])cc1`: the growth inhibition is -6.3% (inactive). Next, `CC1=CC(C)(C)NC(=S)N1c1ccc(S(=O)(=O)O)c2cccc(S(=O)(=O)O)c12`: -33.1% (inactive); `Clc1ccc(-c2n[nH]c3c2Cc2ccccc2-3)cc1Cl`: 7.45% (inactive).

The record behind these values is PubChem BioAssay (NCI).
